Shown are actives, neighbours in structure and some others; about 2.1% of the full set was active somewhere.
PrPC TRFRET – inhibitors of human cell surface prion protein PrPC, primary screen, cell-based, TR-FRET; TR-FRET read-out; inhibition, % at 13.8 µM; 370,000 tested, 0.43% active; AID 720596, 2013; in the data active = inhibition above about 24%; also: 0% = median of the test wells and 100% = reference compound wells
CCHF vOTU inh-1 – CCHFV vOTU protease inhibitors, primary screen, biochemical, Pep-AMC substrate, fluorescence; Crimean-Congo hemorrhagic fever virus L polyprotein viral ovarian tumor (vOTU) protease …; inhibition, % at 11.5 µM; 370,000 tested, 0.55% active; also: 0% = vehicle wells with enzyme and 100% = no enzyme wells
RN4220 kill – growth inhibition of S. aureus RN4220, primary screen, OD600. inhibition, % (test concentration not listed). 330,000 tested, 0.33% active. 16 h; in the data active = inhibition above about 85%;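 also: plate controls were untreated cells for no effect and reference antibiotic for full effect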
PfHsp40 rescue – rescue of yeast from PfHsp40 toxicity, primary screen, S. cerevisiae, ATP luminescence | S. cerevisiae expressing PfHsp40, growth rescue | growth rescue, % at 12.5 µM | 340,000 tested, 0.68% active | AID 504582, 2011; in the data active = growth rescue above about 28%, passing the limit was not always enough;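 also: yeast W303a lacking pdr1 and pdr3 grown in galactose medium; growth measured after three days at 30 °C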
PrP 5UTR inh – inhibition of PrP 5' UTR reporter expression; inhibition, % (concentration not given with the values); 340,000 tested, 0.35% active; cell-based PrP 5' UTR mRNA reporter, plate reader; in the data active = inhibition above about 52%; also: 0 = median of the neutral control wells
Sa ugtP lethal – growth inhibition of ugtP-null S. aureus, primary screen, RN4220 ugtP deletion, OD600; 16 h; growth inhibition, % (test concentration not listed); 330,000 tested, 0.54% active; AID 1259309, 2017; in the data active = growth inhibition above about 68%;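 also: plate controls were untreated wells for no effect and antibiotic for full effect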
CCHF vOTU inh-2 – CCHFV vOTU protease inhibitors, confirmation, biochemical, Pep-AMC substrate, fluorescence; inhibition, % at 11.5 µM; 1,900 tested, 17% active; AID 686976, 2013; shares compounds with CCHF vOTU inh-1; Recombinant CCHFV vOTU
An asterisk follows results filed as active; . = no result shown. Rule as the data show it, unless noted: active = inhibition above about 30%; inactive = the rest.

SMILES	PrPC TRFRET	CCHF vOTU inh-1	RN4220 kill	PfHsp40 rescue	PrP 5UTR inh	Sa ugtP lethal	CCHF vOTU inh-2
O=C(c1ccc(S(=O)(=O)c2ccccc2)cc1)N1CCc2ccccc2C1	-1	35*	7	0	-94	-1	-17
CC1CCN(S(=O)(=O)c2ccc(NC(=O)c3ccncc3)cc2)CC1	2	-1	2	3	-20	2	.
Cc1cccc(C(=O)NC(=S)NNC(=O)c2cccs2)c1	4	-2	53	17	-13	19	.
Oc1cc(NCCc2cccnc2)cc2cccnc12	-11	41*	15	11	-11	-2	13
Cc1cc(-c2ccc(Cl)cc2)n2nc(N)nc2n1	-1	-9	1	0	-10	-11	.
CCOC(=O)c1c(N=Cc2cc([N+](=O)[O-])ccc2O)sc(C)c1C	.	.	15	.	.	-9	.
O=C(COC(=O)COc1ccccc1Cl)Nc1ccccc1OC(F)F	-4	33*	.	0	-1	.	-3
C#CCOCCOCCOCCNc1nc(N2CCN(C(=O)C(CCC(=O)O)n3cc(C(N)Cc4ccc(O)cc4)nn3)CC2)nc(N2CCN(C(=O)C(CCC(=O)O)n3cc(C(N)Cc4ccc(O)cc4)nn3)CC2)n1 (stereo not drawn)	.	.	5	.	.	3	.
COc1ccc(C2NC(=O)NC(C)=C2C(=O)OC2CCCCC2)cc1 (stereo not drawn)	-11	42*	.	.	.	.	-4
CC(C)(C)N1C(=O)C2C(c3ccc(Br)cc3)N3C(=O)N(c4cccc(Cl)c4)C(=O)[C@@]3(Cc3ccccc3)C2C1=O (stereo partly drawn)	.	.	3	.	.	-41	.
CCCCC[C@H](C)N1C[C@@H](COCc2ccccc2)Oc2cc(N3CC[C@H](O)C3)ccc2S1(=O)=O	0	40*	.	.	.	.	3
Cc1cccc(OCC(=O)Nc2ccc(CN3CCOCC3)cc2)c1C	1	35*	0	0	-6	-2	-8
COc1ccc(C2C=CCN(C(=O)c3ccc(C)cc3)C(C)C(=O)N2Cc2ccc(F)cc2)cc1 (stereo not drawn)	.	.	11	.	.	4	.
Cc1cc(C)c2sc(N(CCCN(C)C)C(=O)c3ccc(Br)s3)nc2c1	10	31*	0	0	-39	0	4
CC(=O)C(C(C)=O)C1(O)C(=O)c2ccccc2C1=O	-1	101*	1	-1	-10	5	-12
Cc1ccc(NN=Cc2c(O)cc(C)oc2=O)cc1	.	.	3	.	.	1	.
O=C(NCc1nc2ccccc2[nH]1)C1=CC(c2ccccc2)CC(OCCCCO)O1 (stereo not drawn)	.	.	1	.	.	2	.
CC(=O)Oc1cc(C)c(Cl)c2c(OC(C)=O)cc(C(C)=O)c(O)c12	3	32*	.	.	.	.	18
Cc1[nH]cnc1CN1CCc2c(c3ccccc3n2C)C1=O	-2	72*	0	-1	-13	-2	24
O=C1CC(N2CCOCC2)=NN1c1ccc([N+](=O)[O-])cc1	-2	104*	4	-2	-105	-2	2
CC1C/C(=C\c2ccccc2[N+](=O)[O-])c2nc3ccccc3c(C(=O)O)c2C1 (stereo not drawn)	-9	32*	4	0	-20	15	-10
CC1(OC(=O)C2CCCC2)C(=O)C=C2C=C(c3ccsc3)N(CCCCO)C=C2C1=O (stereo not drawn)	-16	30*	5	-1	-13	-5	34*
S=c1[nH]nc(C2CCCCC2)n1N=Cc1ccccc1Br	.	.	26	.	.	9	.
O=C(O)CN1C(=O)/C(=C\c2cc(Br)ccc2OCc2ccccc2Cl)SC1=S	3	25	16	0	-15	60	.
CC1=C(C(=O)N2CCOCC2)CC(CC(=O)NCCCCc2ccccc2)C(=O)N1Cc1ccc(C(C)(C)C)cc1 (stereo not drawn)	0	32*	.	.	.	.	1
SMILES	PrPC TRFRET	CCHF vOTU inh-1	RN4220 kill	PfHsp40 rescue	PrP 5UTR inh	Sa ugtP lethal	CCHF vOTU inh-2
O=C(Cc1ccc(Cl)cc1)Nc1ccccc1Sc1ccccc1	4	-4	-3	3	-24	-2	.
O=C1CCN(CC2CCCCC2)C=C1C(=O)c1ccccc1	5	32*	.	1	-18	.	-13
Cc1ccc(NC(=O)c2sccc2SCc2cccc(C(F)(F)F)c2)cc1	5	40*	-2	2	-17	-7	-1
O=[N+]([O-])c1ccc(S(=O)(=O)Nc2ccncc2)cc1	-14	-14	3	1	-18	4	.
CCn1nnnc1SCC(=O)c1cccc(OC)c1	9	0	7	1	-11	2	.
CCS(=O)(=O)c1ccc(O)c(NC(=O)c2cc(-c3ccccn3)nc3ccccc23)c1	-5	32*	1	-1	-1	-6	-17
CN(C)C=Nc1c(C(=O)c2ccccc2)sc2nccc(N(C)C)c12	-47	30*	3	-1	-5	5	-2
Cc1nn(-c2ccccc2)c(C)c1C=NNC(=O)CSc1nnc(SCc2ccccc2Cl)s1	.	.	2	.	.	-14	.
CCCCN1C(=O)/C(=C/C=C2\SCCN2C)SC1=S	-24	20	-11	1	-42	-7	.
O=C(NC1(O)C(=O)c2ccccc2C1=O)c1ccccc1	4	49*	0	-2	-29	3	31*
C/C(Cl)=C\Cn1c(N2CCCCCC2)nc2c1c(=O)n(C)c(=O)n2C	9	31*	4	1	-10	9	-11
Nc1ccc(Br)c2cccnc12	-4	101*	-12	0	-18	-1	1
O=C(N/N=C/c1ccc(-c2ccc(S(=O)(=O)Nc3ncccn3)cc2)o1)c1cc2ccccc2cc1O	-8	41*	.	-1	-22	.	-2
O=C(O)CC/C(=C\c1ccc(N2CCCC2)c([N+](=O)[O-])c1)c1nc2ccccc2s1	-13	33*	24	1	-29	25	10
COC(=O)C1=C(c2ccc(OC(F)(F)F)cc2)CC2CCC1N2C(=O)N1CCC(O)CC1 (stereo not drawn)	.	.	6	.	.	-3	.
CC=C(NC(C)=O)c1ccccc1	.	.	4	.	.	4	.
NC(N)=N/N=C/c1ccc(OCc2ccc(Cl)cc2)cc1	-7	8	.	2	-120	.	.
CCOc1cccc(CNc2ccc(O)cc2)c1OCc1ccc(Cl)cc1	-3	31*	-4	0	-42	6	-2
COc1ccc2c(c1)OCC1C2N2C(=O)CN(Cc3ccccc3)C(=O)[C@@]2(C)C1c1ccccc1 (stereo partly drawn)	.	.	-4	.	.	4	.
CCOC(=O)C1=C(COC(=O)c2ccc([N+](=O)[O-])s2)NC(=O)NC1C (stereo not drawn)	-41	100*	15	1	-19	2	76*
COC(COC(N)=O)C1=C(N2CC2)C(=O)C(C)=C(N2CC2)C1=O (stereo not drawn)	-25	32*	.	-1	-29	.	13
